# Measurements taken from the supplement of paper PMC8728848.
# The sample as a whole holds a higher share of the strongest signals than the screen did.
# B1: SP16664B-bot-474-25-474 (Bacteroides ovatus) (protein)
# chain: CEEDIEIGNKIDESSYLASTQLSGLLLDENTNKNSSVIELRNNEYSTNVVFRLSKLPQKGVDVQIAVEESYAAIYNTIHETDFEVFPAANVKIANNGTFVLAPDDKVTPSVKVTLTAFDGMEEDKTYIVPLTVTSSTEGVTFTETSKHMVLLVQDYRNKPNTNKGEDAVQTVLYFEVNDTNPLNALEFLTESGKYFFDHIVLFAANINWDPEKQRVYLANNENVQFLLDNNDKYLQPLRKAGMKIIISILGNHDEAGVAQLSDMGAREFARELAAYCRAYNLDGVAFDDEYSNSPDLSNPWLASPSAYAGSRLMYECKAVMPEKIVSLYNLGNMYSSSLQVIDGIEPGQYCDYAVADYGGAAGPGTGMTLKQCAGMSIELRRGSGNSSESTARSRKEAGYGYYMFFALDPSLYGSQVYRCQSVCKGLYDETLVYPSYYYKKNSTEREAIN
# Experiments:
# Experiment in all cases: glycan array binding signal (z-score within array); higher = stronger binding
# Conditions in all cases: glycan notation: IUPAC condensed, linker removed
# [1] = target: Gal(b1-4)GlcNAc(b1-3)Gal(b1-4)GlcNAc(b1-3)GalNAc
# Method in brief: (§1)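 Glycan array data came from 3228 arrays in the Consortium for Functional Glycomics database, and only arrays with an available protein sequence were kept. Glycan names were put into IUPAC-condensed notation, and columns mapping to the same glycan were averaged. The binding signal is a within-array Z-score, averaged across arrays of one protein sequence run at different concentrations or buffers and across linkers. A negative Z-score can be read as non-binding.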
# [2] = target: Gal(b1-4)GlcNAc(b1-3)Gal(b1-4)GlcNAc(b1-6)[Gal(b1-3)]GalNAc
# Method in brief: as §1
# Gal(b1-6)Gal = target: Gal(b1-6)Gal
# Method in brief: as §1
# [3] = target: Gal3S(b1-4)[Fuc(a1-3)]GlcNAc6S
# Method in brief: as §1
# Gal3S4S(b1-4)GlcNAc = target: Gal3S4S(b1-4)GlcNAc
# Method in brief: as §1
# Gal4S6S(b1-4)GlcNAc = target: Gal4S6S(b1-4)GlcNAc
# Method in brief: as §1
# Gal6S(b1-3)GlcNAc = target: Gal6S(b1-3)GlcNAc
# Method in brief: as §1
# Gal6S(b1-3)GlcNAc6S = target: Gal6S(b1-3)GlcNAc6S
# Method in brief: as §1
# Gal6S(b1-4)Glc = target: Gal6S(b1-4)Glc
# Method in brief: as §1
# Gal6S(b1-4)Glc6S = target: Gal6S(b1-4)Glc6S
# Method in brief: as §1
# Gal6S(b1-4)GlcNAc6S = target: Gal6S(b1-4)GlcNAc6S
# Method in brief: as §1
# Glc(a1-4)Glc = target: Glc(a1-4)Glc
# Method in brief: as §1
# [4] = target: GlcNAc(a1-4)Gal(b1-4)GalNAc
# Method in brief: as §1
# [5] = target: GlcNAc(a1-4)Gal(b1-4)GlcNAc(b1-3)Gal(b1-4)GlcNAc(b1-3)Gal(b1-4)GlcNAc
# Method in brief: as §1
# [6] = target: GlcNAc(a1-4)Gal(b1-4)GlcNAc(b1-3)Gal(b1-4)[Fuc(a1-3)]GlcNAc(b1-3)Gal(b1-4)[Fuc(a1-3)]GlcNAc
# Method in brief: as §1
# [7] = target: GlcNAc(b1-2)[GlcNAc(b1-4)]Man(a1-3)[GlcNAc(b1-2)Man(a1-6)]Man(b1-4)GlcNAc(b1-4)GlcNAc
# Method in brief: as §1
# [8] = target: GlcNAc(b1-3)Gal(b1-4)GlcNAc(b1-2)Man(a1-3)[GlcNAc(b1-3)Gal(b1-4)GlcNAc(b1-2)Man(a1-6)]Man(b1-4)GlcNAc(b1-4)[Fuc(a1-6)]GlcNAc
# Method in brief: as §1
# [9] = target: GlcNAc(b1-3)Gal(b1-4)GlcNAc(b1-3)Gal(b1-4)GlcNAc(b1-2)Man(a1-3)[GlcNAc(b1-3)Gal(b1-4)GlcNAc(b1-3)Gal(b1-4)GlcNAc(b1-2)Man(a1-6)]Man(b1-4)GlcNAc(b1-4)[Fuc(a1-6)]GlcNAc
# Method in brief: as §1
# [10] = target: GlcNAc(b1-3)Gal(b1-4)GlcNAc(b1-3)Gal(b1-4)GlcNAc(b1-3)Gal(b1-4)GlcNAc(b1-2)[GlcNAc(b1-3)Gal(b1-4)GlcNAc(b1-3)Gal(b1-4)GlcNAc(b1-3)Gal(b1-4)GlcNAc(b1-6)]Man(a1-6)[GlcNAc(b1-3)Gal(b1-4)GlcNAc(b1-3)Gal(b1-4)GlcNAc(b1-3)Gal(b1-4)GlcNAc(b1-2)Man(a1-3)]Man(b1-4)GlcNAc(b1-4)[Fuc(a1-6)]GlcNAc
# Method in brief: as §1
# [11] = target: GlcNAc(b1-3)Gal(b1-4)GlcNAc(b1-3)Gal(b1-4)GlcNAc(b1-3)Gal(b1-4)GlcNAc(b1-3)Gal(b1-4)GlcNAc(b1-2)Man(a1-3)[GlcNAc(b1-3)Gal(b1-4)GlcNAc(b1-3)Gal(b1-4)GlcNAc(b1-3)Gal(b1-4)GlcNAc(b1-3)Gal(b1-4)GlcNAc(b1-2)Man(a1-6)]Man(b1-4)GlcNAc(b1-4)[Fuc(a1-6)]GlcNAc
# Method in brief: as §1
# [12] = target: GlcNAc(b1-3)Gal(b1-4)GlcNAc(b1-6)[Gal(b1-3)]GalNAc
# Method in brief: as §1
# GlcNAc(b1-3)Man = target: GlcNAc(b1-3)Man
# Method in brief: as §1
# GlcNAc(b1-6)GalNAc = target: GlcNAc(b1-6)GalNAc
# Method in brief: as §1
# [13] = target: Man(a1-2)Man(a1-2)Man(a1-6)[Man(a1-3)]Man
# Method in brief: as §1
# [14] = target: Man(a1-2)Man(a1-3)[Man(a1-2)Man(a1-6)]Man
# Method in brief: as §1
# [15] = target: Man(a1-2)Man(a1-3)[Man(a1-6)]Man(a1-6)[Man(a1-2)Man(a1-3)]Man(b1-4)GlcNAc(b1-4)GlcNAc
# Method in brief: as §1
# Man(a1-6)Man = target: Man(a1-6)Man
# Method in brief: as §1
# MurNAc(b1-4)GlcNAc = target: MurNAc(b1-4)GlcNAc
# Method in brief: as §1
# [16] = target: Neu5Ac(a2-3)Gal(b1-3)[Fuc(a1-4)]GlcNAc(b1-3)Gal(b1-4)[Fuc(a1-3)]GlcNAc
# Method in brief: as §1
# [17] = target: Neu5Ac(a2-3)Gal(b1-4)GlcNAc(b1-3)Gal(b1-3)GlcNAc
# Method in brief: as §1
binder,measurement,setting,value
B1,glycan array binding signal (z-score),[1],1.54
same,glycan array binding signal (z-score),[2],0.334
same,glycan array binding signal (z-score),Gal(b1-6)Gal,-0.141
same,glycan array binding signal (z-score),[3],0.545
same,glycan array binding signal (z-score),Gal3S4S(b1-4)GlcNAc,0.303
same,glycan array binding signal (z-score),Gal4S6S(b1-4)GlcNAc,-0.008
same,glycan array binding signal (z-score),Gal6S(b1-3)GlcNAc,0.118
same,glycan array binding signal (z-score),Gal6S(b1-3)GlcNAc6S,0.522
same,glycan array binding signal (z-score),Gal6S(b1-4)Glc,-0.453
same,glycan array binding signal (z-score),Gal6S(b1-4)Glc6S,0.797
same,glycan array binding signal (z-score),Gal6S(b1-4)GlcNAc6S,-0.289
same,glycan array binding signal (z-score),Glc(a1-4)Glc,-0.119
same,glycan array binding signal (z-score),[4],0.293
same,glycan array binding signal (z-score),[5],-0.159
same,glycan array binding signal (z-score),[6],4.58
same,glycan array binding signal (z-score),[7],0.16
same,glycan array binding signal (z-score),[8],0.352
same,glycan array binding signal (z-score),[9],11.2
same,glycan array binding signal (z-score),[10],0.018
same,glycan array binding signal (z-score),[11],0.334
same,glycan array binding signal (z-score),[12],1.57
same,glycan array binding signal (z-score),GlcNAc(b1-3)Man,0.501
same,glycan array binding signal (z-score),GlcNAc(b1-6)GalNAc,-0.234
same,glycan array binding signal (z-score),[13],-0.417
same,glycan array binding signal (z-score),[14],-0.568
same,glycan array binding signal (z-score),[15],-0.368
same,glycan array binding signal (z-score),Man(a1-6)Man,0.198
same,glycan array binding signal (z-score),MurNAc(b1-4)GlcNAc,-0.181
same,glycan array binding signal (z-score),[16],0.654
same,glycan array binding signal (z-score),[17],-0.055
